Reference: the supplement of paper PMC12636033
± gives the standard deviation of the averaged measurements. Over roughly 33,000 sequences, “E-score (rank enrichment, -0.5 to 0.5)” has its median near -0.0028; the highest 2% begin near 0.23. This is one part of a sample in which the highest values are shown more often than they occur.

test system: 2Sb-muMax20 (muMax20 with two 1,3-bis(methyl)benzene Cys staples, A13C/A17C and Q88C/A92C, C-terminal Lys); experiment: PBM 8-mer E-score (E-score (rank enrichment, -0.5 to 0.5)); higher = stronger preferential binding
Protocol: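 Protein binding microarray (universal PBM chip covering all 10-mers in fixed probe flanks) with chemically synthesized human Max(13-93) bHLH-LZ analogs (not full-length Max) bearing noncanonical residues (hArg, Tha, Aib, Nle at 65) and aromatic Cys staples. Read-out per 8-mer (and its reverse complement): E-score (rank-based enrichment, -0.5 to 0.5) and Z-score of median probe intensity.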

| Sequence | PBM 8-mer E-score |
| --- | --- |
| AGCATGCA | 0.3172 ± 0.00083 |
| ACATAACA | 0.107 ± 0.034 |
| AGTACGTC | 0.257 ± 0.02 |
| TGGGATAA | 0.0797 ± 0.017 |
| CACATGAA | 0.125 ± 0.0092 |
| AAAATGCT | 0.235 ± 0.0065 |
| ATGTGATA | 0.137 ± 0.099 |
| AATGTGGC | 0.0323 ± 0.0018 |
| ATCACCCG | -0.202 ± 0.044 |
| ATTTGGGC | 0.102 ± 0.069 |
| ACTATCGC | 0.097 ± 0.036 |
| ACACATGG | 0.145 ± 0.08 |
| ACCGCCGG | -0.212 ± 0.076 |
| AAAAGCCA | 0.0803 ± 0.036 |
| CTATTAGC | 0.0397 ± 0.078 |
| ACTTAAGT | 0.246 ± 0.033 |
| AATCCCCT | 0.2795 ± 0.0021 |
| AACAAACA | 0.257 ± 0.003 |
| CCCCCCAC | -0.238 ± 0.085 |
| GTAGGGTA | 0.266 ± 0.013 |
| CAACATGC | -0.00139 ± 0.11 |
| CACACCCG | -0.111 ± 0.0078 |
| GTCCCCAC | 0.0697 ± 0.074 |
| ACGAGACG | 0.0104 ± 0.13 |
| AAAAAGTT | 0.16 ± 0.014 |

| Sequence | PBM 8-mer E-score |
| --- | --- |
| TCACCCCA | 0.368 ± 0.011 |
| TACTTTCA | 0.0779 ± 0.057 |
| GTAAGTTA | 0.0157 ± 0.033 |
| ATGTCGCG | -0.163 ± 0.042 |
| AAATAATC | -0.0306 ± 0.048 |
| TATAATCA | 0.263 ± 0.0093 |
| AAGATGCA | 0.262 ± 0.023 |
| CCCCCAAC | -0.195 ± 0.066 |
| ACACGTAG | 0.0467 ± 0.016 |
| GGAGGGAC | -0.162 ± 0.097 |
| CGAGAGCA | -0.0422 ± 0.048 |
| CCTGTTAG | -0.0682 ± 0.013 |
| AGCGACCG | -0.22 ± 0.0069 |
| AGCGTCAA | -0.0167 ± 0.026 |
| GTTGATTA | 0.259 ± 0.0094 |
| ACTCCCCT | 0.266 ± 0.028 |
| ATGTCCCC | 0.0908 ± 0.0075 |
| GCGCCCCA | 0.0563 ± 0.082 |
| GATTTCCC | 0.0913 ± 0.071 |
| ATATCCAT | 0.137 ± 0.14 |
| CTATTTCA | 0.135 ± 0.01 |
| CTAATTAA | 0.0454 ± 0.045 |
| ACGTGATG | 0.239 ± 0.0046 |
| ACCCCAGT | 0.336 ± 0.028 |
| ATGCGAGA | -0.0394 ± 0.1 |

| Sequence | PBM 8-mer E-score |
| --- | --- |
| CAAACTGG | -0.0119 ± 0.034 |
| GATGGCAC | 0.03519 ± 8.5e-05 |
| GACCGACC | -0.162 ± 0.012 |
| CCACGTGG | 0.46 ± 0.0066 |
| CTTGGCGC | -0.0178 ± 0.027 |
| CTCGCGAA | -0.117 ± 0.028 |
| CTAAGGGC | -0.156 ± 0.055 |
| TACTGGAA | 0.187 ± 0.013 |
| GGCTGTGA | -0.181 ± 0.072 |
| CAGTAAGC | 0.00962 ± 0.05 |
| GCATGTAC | 0.172 ± 0.024 |
| GCTATATA | 0.173 ± 0.019 |
| AAATCACA | 0.199 ± 0.0051 |
| AATTGTAG | 0.0147 ± 0.034 |
| GGGAATAC | 0.0722 ± 0.022 |
| ACACGTGT | 0.396 ± 0.015 |
| GGGTCTTA | 0.104 ± 0.061 |
| AATAGCTA | 0.244 ± 0.0096 |
| GGGGATTA | 0.278 ± 0.013 |
| GACGTGTA | -0.0568 ± 0.059 |
| AATAGGGC | -0.00932 ± 0.054 |
| CACGTGCG | 0.39 ± 0.022 |
| ATGTGATG | 0.108 ± 0.053 |
| ATTCCGCC | 0.107 ± 0.039 |
| ATAACACA | 0.236 ± 0.023 |

| Sequence | PBM 8-mer E-score |
| --- | --- |
| GGCGCAAC | -0.0786 ± 0.013 |
| CATGGGTA | 0.053 ± 0.028 |
| GGAAATAC | -0.0227 ± 0.051 |
| AGCCCACA | 0.2403 ± 0.0014 |
| AAGCACAC | 0.0724 ± 0.00084 |
| ACGGACAA | 0.0365 ± 0.0016 |
| CCAAAACG | -0.0328 ± 0.043 |
| ATCGCGAT | 0.255 ± 0.036 |
| ATTACAGA | -0.121 ± 0.03 |
| AAGTATGA | 0.139 ± 0.069 |
| CTACCCAA | 0.085 ± 0.019 |
| ACTGAGAA | -0.135 ± 0.097 |
| ATTGATCA | 0.0679 ± 0.039 |
| AATTATTG | 0.262 ± 0.017 |
| CGGGATTA | 0.032 ± 0.017 |
| ATAAAGCA | 0.261 ± 0.077 |
| AAATAGAA | -0.0324 ± 0.022 |
| GGGCGGGA | 0.3 ± 0.018 |
| GATGGGTA | 0.246 ± 0.021 |
| GGGGGAAA | 0.0837 ± 0.028 |
| ACGTGGTC | 0.111 ± 0.0094 |
| GACGAGGA | -0.0396 ± 0.053 |
| CAGACACG | -0.0916 ± 0.036 |
| CGTATAAG | 0.0878 ± 0.037 |
| ATCGGCCC | 0.0612 ± 0.096 |

| Sequence | PBM 8-mer E-score |
| --- | --- |
| ATATCGAC | 0.0358 ± 0.012 |
| CGAATTAA | 0.00973 ± 0.029 |
| CCGCTGTA | -0.00727 ± 0.018 |
| ATCCCCAC | 0.301 ± 0.04 |
| ATAATGGC | 0.012 ± 0.012 |
| AATCCCCG | 0.0673 ± 0.076 |
| ACCTGTGA | -0.138 ± 0.064 |
| ATTCCCCC | -0.0763 ± 0.046 |
| CTGGGGAA | -0.106 ± 0.0058 |
| TATTAATA | 0.296 ± 0.027 |
| ACACGGGT | -0.046 ± 0.012 |
| GCTGCGCA | -0.147 ± 0.022 |
| CGTATATA | 0.185 ± 0.0076 |
| AGTATCCG | -0.139 ± 0.029 |
| ACTCACTC | 0.00443 ± 0.03 |
| CGTTAACA | 0.0451 ± 0.018 |
| GCGGGGGA | 0.0111 ± 0.068 |
| AATTAAGC | 0.121 ± 0.063 |
| CGAACATA | 0.233 ± 0.037 |
| GATAATAC | 0.234 ± 0.042 |
| CTATATTA | 0.153 ± 0.015 |
| AGAAATAT | 0.0844 ± 0.12 |
| ATTAAGTG | 0.122 ± 0.011 |
| AATCACGT | 0.26 ± 0.025 |
| CTGCATAC | 0.0495 ± 0.019 |

| Sequence | PBM 8-mer E-score |
| --- | --- |
| TGCCCAAA | -0.17 ± 0.028 |
| ATGGGGTC | 0.0475 ± 0.043 |
| ACCACGTC | -0.01627 ± 2.1e-05 |
| CAGGATAG | 0.0195 ± 0.012 |
| ATTCATAC | 0.276 ± 0.044 |
| TATCCAAA | 0.103 ± 0.028 |
| CGTCCACG | -0.0278 ± 0.092 |
| CCCCTCCG | 0.00173 ± 0.08 |
| CATACGAG | 0.039 ± 0.023 |
| ACCCCTAA | 0.218 ± 0.037 |
| CTCGTATC | 0.0723 ± 0.026 |
| ACTTGGGG | 0.3507 ± 0.0032 |
| ATACTGCG | 0.0194 ± 0.043 |
| ACACCCAC | 0.2 ± 0.028 |
| GTTTTGCA | 0.0867 ± 0.05 |
| CCGATCAG | -0.247 ± 0.028 |
| CAGTATCC | 0.0515 ± 0.025 |
| GCTAGAAA | 0.197 ± 0.055 |
| AGATTATG | -0.0162 ± 0.068 |
| CATGAGCG | -0.0614 ± 0.0046 |
| CAATACAG | 0.00554 ± 0.011 |
| ACCGGGCA | -0.237 ± 0.053 |
| CGACGCCC | 9e-05 ± 0.053 |
| CATAGGAA | 0.0608 ± 0.002 |
| AAACGTGG | 0.0929 ± 0.011 |

| Sequence | PBM 8-mer E-score |
| --- | --- |
| TAGACCCA | 0.243 ± 0.021 |
| ACCCGCCG | 0.0869 ± 0.081 |
| CTCCCGGC | -0.268 ± 0.0042 |
| CACCCATG | -0.0354 ± 0.1 |
| CCCCACCG | 0.11 ± 0.1 |
| CCACGGTA | -0.185 ± 0.042 |
| ACAGATTC | 0.111 ± 0.028 |
| AATAGTTA | 0.166 ± 0.0059 |
| GGCCCACA | -0.0654 ± 0.04 |
| GAAAACAA | 0.244 ± 0.069 |
| ACTCCCCC | -0.192 ± 0.053 |
| CCATGTGA | 0.109 ± 0.036 |
| ACCCAAGC | -0.0166 ± 0.044 |
| CCGGTATC | -0.171 ± 0.092 |
| ACTCAGAA | 0.0145 ± 0.00035 |
| GACGTGGA | 0.0221 ± 0.026 |
| ACGTGTTG | 0.258 ± 0.013 |
| AAACTTGA | 0.163 ± 0.048 |
| AAGGCCCC | 0.068 ± 0.039 |
| AAGGTCTA | -0.00279 ± 0.068 |
| CAATTCCA | 0.021 ± 0.024 |
| GATAATTA | 0.0844 ± 0.0069 |
| GCTTCTCC | 0.0389 ± 0.0059 |
| CCAACGTA | -0.0251 ± 0.052 |
| GCCCACCC | 0.359 ± 0.045 |
